Screens (PubChem)
GLP1R inv ag: qHTS of GLP-1 Receptor Inverse Agonists (Inhibition Mode) | Potency, µM (series often up to 38.3 µM), actives largely listed as inhibitors | HEK293 GLP-1R CRE-luciferase, luminescence, 24 h; GLP-1R form is constitutively active | Glucagon-like peptide 1 receptor (Homo sapiens), P43220 | 410,000 compounds, 1.6% hits; also: nearly all actives have a fitted effect of over 55% in size
Target sequence (P43220 whole entry, looked up): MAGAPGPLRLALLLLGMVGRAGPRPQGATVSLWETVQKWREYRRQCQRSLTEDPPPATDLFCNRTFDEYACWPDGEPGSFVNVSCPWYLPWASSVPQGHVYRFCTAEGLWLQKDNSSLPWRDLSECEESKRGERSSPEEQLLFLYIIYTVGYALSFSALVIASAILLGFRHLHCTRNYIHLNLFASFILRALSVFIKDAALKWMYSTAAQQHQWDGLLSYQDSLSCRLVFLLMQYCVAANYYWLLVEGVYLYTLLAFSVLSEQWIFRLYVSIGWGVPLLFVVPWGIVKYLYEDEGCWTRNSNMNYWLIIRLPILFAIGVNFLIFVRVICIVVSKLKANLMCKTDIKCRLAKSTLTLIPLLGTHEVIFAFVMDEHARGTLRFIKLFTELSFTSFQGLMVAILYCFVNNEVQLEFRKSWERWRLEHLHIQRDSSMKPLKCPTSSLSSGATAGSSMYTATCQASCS
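Cells are plated, allowed 12 hours at 37 deg C, then treated with compounds for 24 hr before luciferase detection reagent is added and luminescence is read after 12 min at room temperature. The HEK293 line carries constitutively active GLP-1R with a cAMP-responsive reporter.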
GLP1R cytotox: qHTS of GLP-1 Receptor Inverse Agonists: Cytotox Screen. HEK293 cAMP-luciferase reporter cells, luminescence, 24 h. Potency, µM (top dose mostly 38.3 µM), actives largely listed as inhibitors. 410,000 compounds, 0.13% hits. AID 624418, 2012;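 also: loss of luciferase light is scored as toxicity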
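Quantitative HTS format, 1536 wells, 200 cells/uL seeded. Compounds: 23 nL, 24 h, 37 °C. Detection: luciferase reagent, luminescence at 12 min RT; decreased signal taken as cytotoxic.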
GLP1R ag: qHTS of GLP-1 Receptor Agonists | HEK293 GLP-1R CRE-luciferase, luminescence, 4-6 h; cells express a hypersensitive GLP-1R form | Glucagon-like peptide 1 receptor (Homo sapiens), P43220 | 380,000 compounds, 0.007% hits | Potency, µM (series often up to 45.6 µM), usual class: activators
PTHR1 ag: qHTS for PTHR1 Agonists: Primary Screen; Parathyroid hormone/parathyroid hormone-related peptide receptor (Homo sapiens), Q03431; HEK293 GP2 PTHR1 cells, GloSensor cAMP luminescence, 1 h; Potency, µM (titrated, usually from 115 µM), hits mostly activators; 410,000 compounds, 0.075% hits; AID 743266, 2014; also: nearly all actives have a fitted effect of over 55% in size
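HEK-293-derived GP2 cells expressing PTHR1 and a GloSensor cAMP reporter, 3,000/well, plated overnight, given luciferin plus IBMX (each 0.5 mM as added) for 1 h at 37 °C, then compound for 1 h at 37 °C. Luminescence was read after 15 min at room temperature.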
Hits are given with their value; – = inactive; ? = inconclusive; · = no result given; [ ] = dose if it differs, or a comment. Hits are enriched below; roughly 1.7% of the tested compounds scored in any of these assays. Calls follow the shape of the dose curve; as a rule, active = well fitted curve in the direction sought with a large enough effect; inconclusive = small, poorly fitted or top-dose-only effect, or another doubt; inactive = no such curve, though single readings can be large; an effect the other way counts as inactive or inconclusive.

SMILES	GLP1R inv ag	GLP1R cytotox	GLP1R ag	PTHR1 ag
O=C(NCCc1ccccc1)C1CCN(Cc2cc3ccccc3n2Cc2ccccc2)CC1	?	–	·	–
CCOC(=O)c1ccccc1NC(=O)CN1C(=O)CC(c2ccccc2)Sc2ccccc21 (centres undefined)	10µM	–	–	–
COC(=O)c1cn(NC(=O)C2CCC(C)CC2)c(=O)c2ccccc12 (centres undefined)	–	–	–	–
O=C(O)COc1ccccc1/C=N/NC(=O)c1cc2ccccc2cc1O	–	–	–	25µM
O=C(/C(=C/c1ccc(Cl)cc1)c1nc2ccccc2[nH]1)c1cccs1	4.5µM	?	–	–
CN(C)CCNC(=O)c1ccc2c(=O)n(Cc3ccc(Cl)cc3)c(=S)[nH]c2c1	3.16µM	?	–	–
CCOc1ccc(OCC)c(NS(=O)(=O)c2ccc3c(c2)CCCN3C(C)=O)c1	–	–	·	–
CN(CC(=O)NC(=O)NCc1ccccc1)CC(=O)Nc1ccc(Cl)c(C(F)(F)F)c1	7.9µM	–	–	–
CCOc1ccc(NC(=O)N(Cc2cn(CC)c3ccccc23)C2CCCCCC2)cc1	11.2µM	–	·	–
CCC1CN(C(=O)Nc2cccc3c2CCCC3)c2cc(Cl)ccc2O1 (centres undefined)	10µM	–	·	–
CC(C)(C)NCC(O)COc1ccccc1C(C)(C)C (centres undefined)	7.9µM	–	–	–
Oc1ccc(C(=S)N2CCN(Cc3ccccc3)CC2)cc1	–	–	–	–
COc1ccc(-c2onc(C)c2C)cc1S(=O)(=O)NCC1CCN(Cc2cc(C)ccc2C)CC1	–	–	·	–
Cc1ccc(C)c(N2CCN(C(=O)C(C)n3c(C)c4cnn(-c5ccccc5)c(=O)c4c3C)CC2)c1 (centres undefined)	–	–	·	–
O=C(/C=C/c1ccccc1Cl)Nc1nc(-c2cccs2)ns1	–	–	·	–
COc1cc(C(=O)Nc2nnc(S(=O)(=O)N(C)c3ccccc3)s2)cc(OC)c1OC	–	–	·	–
COc1ccc(C)cc1N(C(=O)c1ccccc1)c1nc2ccccc2s1	?	–	–	–
Cc1ccccc1NC(=S)NC(=O)c1cc(-c2ccccc2)nc2ccccc12	7.94µM	–	–	–
CCOC(=O)C1CCCCN1Cc1cccc(OCc2ccccc2)c1 (centres undefined)	10µM	–	–	–
CCc1ccc(S(=O)(=O)c2cn(C)c3cc(N4CCC(C)CC4)c(F)cc3c2=O)cc1	–	–	·	–
Cc1ccc(C(=O)N2CCN(Cc3ccc4c(c3)OCO4)CC2)c(Cl)c1	6.3µM	–	–	–
CCCCNC(=O)C1(C)CCCCN1Cc1ccccc1-c1ccccc1 (centres undefined)	2.5µM	–	–	–
CC[C@H]1OC(=O)[C@H](C)[C@@H](O[C@H]2C[C@@](C)(OC)[C@@H](O)[C@H](C)O2)[C@H](C)[C@@H](O[C@@H]2O[C@H](C)C[C@H](N(C)C)[C@H]2O)[C@](C)(O)C[C@H](C)C(=NOCOCCOC)[C@H](C)[C@@H](O)[C@]1(C)O	·	·	–	·
COc1ccc(CN(C(=O)c2cnccn2)C(C(=O)Nc2ccc(F)cc2)c2ccccc2)cc1 (centres undefined)	5.6µM	–	–	–
Cc1ccccc1Cn1nc(C)c(NC(=O)c2noc3c2CC(C(C)(C)C)CC3)c1C (centres undefined)	10µM	–	–	–
SMILES	GLP1R inv ag	GLP1R cytotox	GLP1R ag	PTHR1 ag
CCN1C(=O)c2ccccc2Sc2ccc(NC(=O)Nc3ccc(C(C)=O)cc3)cc21	?	–	·	–
COC(=O)c1ccc(C(=O)OC)c(NC(=O)CCC(=O)O)c1	–	–	–	–
Cc1ccc(-c2c(C(=O)NCCc3ccc(Cl)cc3)oc(=O)c3ccccc23)cc1	4.47µM	–	–	–
Cc1nn(-c2ccccc2)c2c1N(CCCC(=O)NC(C)c1ccccc1)C(=O)CS2 (centres undefined)	?	–	·	–
CCN(CC)CCNC(=O)CCc1c(C)nc2c(c(C)nn2-c2ccc(C)cc2)c1C	1.58µM	?	–	–
NS(=O)(=O)c1ccc(NC(=S)NCc2ccc(Cl)cc2)cc1	3.98µM	–	–	?
Cc1ccccc1[C@@]1(C)ON(c2ccccc2C(F)(F)F)C1=O	11µM	–	–	–
Cc1cccc(N2CCN(C(=O)C3CCN(S(=O)(=O)c4cn(C)cn4)CC3)CC2)c1C	–	–	·	–
COc1ccc(-c2sc3ccc(OC)cc3c2-c2ccc(OCCN3CCOCC3)cc2)cc1	10µM	–	–	–
CN1CCN(S(=O)(=O)c2ccc(N3CCN(S(=O)(=O)/C=C/c4ccccc4)CC3)nc2)CC1	7.9µM	–	–	–
Cc1cc(Br)ccc1NC(=O)CNC(=O)CN1C(=O)NC2(CCCCCC2)C1=O	–	–	–	–
CCCCN1CC(COCc2ccccc2)Oc2cccc(Oc3ccccc3)c2S1(=O)=O (centres undefined)	?	–	–	–
Cc1ccccc1OCc1nc2ccccc2n1Cc1ccccc1Cl	3.5µM	–	·	–
Cc1ccccc1Oc1cc(-n2ncc(Cl)c(Cl)c2=O)ncn1	?	3.2µM	–	–
CCOC(=O)COc1ccc2c(C)c(CCN(CC)CC)c(=O)oc2c1	·	·	–	·
Cc1c(C(=O)N(Cc2ccc(N(C)C)cc2)CC2CCCO2)oc2ccccc12 (centres undefined)	10µM	–	–	–
COc1ccccc1N1CCN(C(CNC(=O)C(=O)NCCc2ccccc2)c2cccnc2)CC1 (centres undefined)	–	–	·	–
CC(C)(C)c1cc(NC(=O)C2(C)CCN2C(=O)c2ccccc2CCc2ccccc2)no1 (centres undefined)	8.91µM	–	–	–
COc1ccc(-n2ncc3c(NCCCOC(C)C)ncnc32)cc1	–	–	·	–
O=C(CO/N=C/c1ccccc1)N1c2ccccc2Oc2ccccc21	8.9µM	–	–	–
O=[N+]([O-])c1ccc(Cl)cc1NCc1cccnc1	5.6µM	–	–	–
O=C(NOCc1ccccc1)c1ccc(Cl)cc1	?	–	–	–
C/C(Cl)=C\Cn1c(O)c(N=NC(N)=S)c2ccccc21	?	1.6µM	?	–
Cc1ccc(S(=O)(=O)c2nc(-c3ccccc3)oc2N2CCCCCC2)cc1	6.3µM	–	·	–
CCOc1ccc(N(C)C(CNS(=O)(=O)c2ccccc2)c2ccccc2)cc1 (centres undefined)	?	–	·	–
SMILES	GLP1R inv ag	GLP1R cytotox	GLP1R ag	PTHR1 ag
O=C(c1ccccc1)N1CCc2cc(CNS(=O)(=O)c3ccc(Cl)s3)ccc21	–	–	·	–
CCN(C(=O)CSc1nc2ccccc2nc1Cc1ccc(F)cc1)c1cccc(C)c1	–	–	·	–
Cc1ccccc1CNC(=O)Nc1ccc2c(c1)N(C)C(=O)c1ccccc1S2	?	–	·	–
O=C(O)[C@H](O)[C@@H](O)[C@H](O)[C@H](O)CO	·	·	–	·
COc1ccccc1OCCOc1ccc(C(=O)c2ccccc2)cc1	8.9µM	–	–	–
O=C(CCS(=O)(=O)c1ccccc1)N(CCCN1CCOCC1)c1nc2c(F)cccc2s1	?	10µM	–	–
Cc1ccc(/C=C/c2onc(C)c2S(=O)(=O)N2CCC(C(=O)NCc3ccc(N(C)C)cc3)CC2)cc1	–	–	·	–
